Among all 320,000 compounds or so, about 22,000 (6.9%) were called active. Entries that show only a call come without a potency. Not shown: some 27% with an inconclusive outcome. Calls follow the shape of the dose curve; as a rule, active = well fitted inhibition curve with a large enough effect; inconclusive = small, poorly fitted or top-dose-only effect, or another doubt; inactive = no such curve, though single readings can be large or run the other way. This excerpt belongs to a sample that is enriched for actives.
test: Primary qHTS for delayed death inhibitors of the malarial parasite plastid, 96 hour incubation; settings: P. falciparum luciferase reporter growth; series mostly up to 28.7 µM
In short: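 Erythrocytes infected with luciferase-expressing P. falciparum were dispensed at 2% hematocrit and 0.05% parasitemia (final), then incubated with compounds 96 hours at 37 C in 5% CO2. Luminescence after detection reagent addition reported growth.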
Potency is read from the fitted curve at half-maximal effect.

| SMILES | Potency | activity change, negative = inhibition |
| --- | --- | --- |
| COc1cc(OC)nc(NC(=O)CCl)n1 | inactive |  |
| c1ccc(-c2nccc(-c3ccc(-n4cnc5ccccc54)cc3)n2)nc1 | 4.15 µM (active) |  |
| Cc1cc(/C=C2/SC(=O)N(CC(=O)N3CCCC3)C2=O)c(C)n1C | inactive |  |
| Clc1cccc(-c2nc(NCC3CCCO3)c3ccccc3n2)c1 (configuration not stated) |  | 37.3% [at 5.75 µM] (inactive) |
| CCCCCC(O)(CCN1CCCCC1)c1ccccc1 (configuration not stated) | inactive |  |
| COc1ccc(-c2cc(=O)oc3cc(OC(C)C(=O)Nc4ccc(CN5CCOCC5)cc4)ccc23)cc1 (configuration not stated) | 9.28 µM (active) |  |
| S=C(NCCc1ccccc1)NCC1CCCO1 (configuration not stated) | inactive |  |
| O=C(NCc1ccccc1Cl)C1CCN(S(=O)(=O)c2cccc3nonc23)CC1 | inactive |  |
| CCCCNC(=O)N(O)C1N(/N=C/c2ccccc2O)C(=S)SC1(C)C (configuration not stated) | 3.29 µM (active) |  |
| COc1ccc(Nc2ncnc3ccc(Br)cc23)c(OC)c1 | inactive |  |
| COc1ccc(CCNCc2c(-c3ccccc3)n(C)c3ccccc23)cc1 | 10.4 µM (active) |  |
| COc1ccccc1NC(=O)CSc1nnc(CNC(=O)c2ccccc2F)o1 | 1.65 µM (active) |  |
| O=S(=O)(NCc1ccccc1Br)c1ccccc1Br | inactive |  |
| O=C(Nc1ccccc1N1CCOCC1)c1ccc(OCc2cscn2)cc1 | inactive |  |
| Cc1ccc(N2C(=O)CC(Nc3cccc4ccccc34)C2=O)cc1 (configuration not stated) | inactive |  |
| Cc1ccc(-c2csc(NNC(=O)c3ccccc3)n2)cc1 | 3.7 µM (active) |  |
| Cc1cc(=O)n2nc(N3CCCC3C(=O)NCCCN3CC(C)CC(C)C3)sc2n1 (configuration not stated) | inactive |  |
| O=C(/C=C/c1ccccc1[N+](=O)[O-])OC1CCCCC1=O (configuration not stated) | inactive |  |
| CCC1CCCCN1C(=O)CSc1nc2c(c(=O)n(C)c(=O)n2C)n1C (configuration not stated) | inactive |  |
| C/C(=N\NC(=O)CC(C)C)c1c(C(F)(F)F)[nH]n(-c2nc3ccccc3s2)c1=O | inactive |  |
| CCC(C)NC(=O)C1CCC(=O)N1Cc1ccc(C)cc1 (configuration not stated) | 11.7 µM (active) |  |
| O=C(Nc1ccccc1C(=O)N1CCCCC1)c1ccco1 | inactive |  |

| SMILES | Potency | activity change, negative = inhibition |
| --- | --- | --- |
| COc1ccc(CNC(=O)C2CCN(S(C)(=O)=O)CC2)cc1 | inactive |  |
| CC(C)c1ccc(C(=O)OC2CCOC2=O)cc1 (configuration not stated) | inactive |  |
| Cc1nnc(SCC(=O)Nc2ccc(S(=O)(=O)Nc3ccc(Cl)nn3)cc2)s1 | inactive |  |
| Cc1ccc(OCC(=O)Nc2nnc(-c3ccco3)s2)cc1 | inactive |  |
| COc1ccc(NC(=O)c2cccc(Cl)c2)c[n+]1[O-] | inactive |  |
| Cc1ccc(NC(=O)COC(=O)CN2CCCCCC2=O)c(C)c1 | inactive |  |
| O=C(Nc1nnc(C2CC2)s1)c1ccccn1 | 10.4 µM (active) |  |
| O=[N+]([O-])c1ccc(N=Cc2c(O)ccc3ccccc23)cc1 | inactive |  |
| Cc1ccccc1NCC(=O)N/N=C\c1ccc([N+](=O)[O-])s1 | inactive |  |
| CCN1C(=O)/C(=C\N2CCN(c3cccc(Cl)c3)CC2)SC1=S | inactive |  |
| CC/C(=N\NC(=O)c1c(C)nc2ccccn12)c1ccc(Cl)cc1 | inactive |  |
| COc1ccc(-c2cc(C(=O)n3cnc4ccccc43)c3ccccc3n2)cc1 | inactive |  |
| O=C(NCc1csc(-c2cccs2)n1)C1CC1 | inactive |  |
| COc1ccc(C(C)C)cc1S(=O)(=O)Nc1ncn[nH]1 | inactive |  |
| Cc1nn(-c2ccccc2)c(C)c1NC(=O)CCl | 3.7 µM (active) |  |
| Fc1ccc2[nH]c3c(N4CCN(Cc5ccc6c(c5)OCO6)CC4)ncnc3c2c1 | 2.62 µM (active) |  |
| COC(=O)c1ccc(CSc2nnc(NC(C)C)s2)cc1 | inactive |  |
| Cc1ccc(Cn2ccc(NC(=O)c3cc(C(C)C)on3)n2)cc1 | inactive |  |
| N#Cc1ccc(S(=O)(=O)NCC(=O)OCC(=O)NCCc2ccccc2)cc1 | inactive |  |
| O=C(COC(=O)CCc1ccc(S(=O)(=O)N2CCOCC2)cc1)Nc1cccc(Cl)c1 | inactive |  |
| Cc1cccc(N2CCN(C(=O)CCS(=O)(=O)c3ccc4c(c3)NC(=O)C(C)S4)CC2)c1C (configuration not stated) | inactive |  |
| O=c1o[nH]c(-c2ccccc2)c1N=Nc1c(F)cccc1Cl | inactive |  |

| SMILES | Potency | activity change, negative = inhibition |
| --- | --- | --- |
| Cc1noc(NS(=O)(=O)c2ccc(NC(=O)C34CCC(CC3)C4)cc2)c1C | inactive |  |
| CCCOC(=O)C1=C(C)NC2=C(C(=O)C(C(=O)OC)C(C)C2)C1c1ccc(N(C)C)cc1 (configuration not stated) | inactive |  |
| O=C(Nc1ccc(C(=O)O)cc1)/C(=C\c1ccccc1)NC(=O)c1ccc(Br)cc1 | inactive |  |
| O=C(CN(C(=O)c1csnn1)c1cccc(Cl)c1)NC1CCCC1 | inactive |  |
| CCCCCCn1c(CN2CCCC(C)C2)nc2c1c(=O)n(C)c(=O)n2C (configuration not stated) | inactive |  |
| COc1ccc(C(=O)NC(C)CCc2ccccc2)c(OC)c1 (configuration not stated) | inactive |  |
| O=C(O)CN1CCN(C(c2ccccc2)c2ccccc2)CC1 | inactive |  |
| CCOC(=O)c1ccc(NC(=O)CSc2ncccn2)cc1 | inactive |  |
| O=S(=O)(c1cc(Cl)ccc1Cl)N1CCN(Cc2ccco2)CC1 | inactive |  |
| O=C(/C=C/c1ccccc1[N+](=O)[O-])NCC1CCCO1 (configuration not stated) | inactive |  |
| COc1ccc(C(=O)CN(C(=O)c2ccc(Cl)cc2)N2C(=O)c3ccccc3C2=O)cc1 | inactive |  |
| CC(NC(=O)C(=O)Nc1nccs1)c1ccccc1 (configuration not stated) | inactive |  |
| CCOC(=O)N1CCN(Cc2nc3ccc([N+](=O)[O-])cc3c(=O)n2-c2cccc(OC)c2)CC1 | 2.33 µM (active) |  |
| O=C(NC1CC1)c1ccc2c(c1)NC(=O)c1ccccc1S2 | 8.28 µM (active) |  |
| COC(=O)c1sc(SC)c(S(=O)(=O)C(C)C)c1N/N=C(\C#N)S(=O)(=O)c1ccccn1 | inactive |  |
| Cc1cc(C(C)(C)C)n2nc(C)c(-c3ccccc3)c2n1 | inactive |  |
| CCOC(=O)N1CCN(Cc2nc3cc(NC(C)=O)ccc3n2C)CC1 | inactive |  |
| O=C(Cc1nc2ccccc2[nH]c1=O)c1ccc(Cl)cc1 | inactive |  |
| O=C(COC(=O)c1ccc(O)cc1O)NNC(=O)c1cccs1 | inactive |  |
| C/C(=N\N(C)C)c1ccc(OCCOc2ccc([N+](=O)[O-])cc2)cc1 | inactive |  |
| Cc1ccc(N2CC(C(=O)N3CCC4(CC3)CC(=O)c3ccccc3O4)CC2=O)cc1C (configuration not stated) | 11.7 µM (active) |  |
| O=C(NCCc1ccc(Cl)cc1)C1CCCN1C(=O)NCc1ccccc1 (configuration not stated) | inactive |  |

| SMILES | Potency | activity change, negative = inhibition |
| --- | --- | --- |
| Cc1ccc2cc(C#N)c(NCCNC(=S)NCCCN3CCOCC3)nc2c1 | inactive |  |
| CCC(C)Sc1nc(C)nc2c1c(=O)n(C)c(=O)n2C (configuration not stated) | 10.4 µM (active) |  |
| CN(C)CCN(C(=O)C1=COCCO1)c1nc2ccc(Cl)cc2s1 | inactive |  |
| Cc1ccc(C)c(S(=O)(=O)N2CCN(C(=O)Nc3ccccc3)CC2)c1 | inactive |  |
| CC1CC1C(=O)OCC(=O)Nc1cccc(F)c1 (configuration not stated) | inactive |  |
| COc1cccc(NC(=S)NCCCN2CCOCC2)c1 | inactive |  |
| COC(=O)c1sccc1NC(=O)COc1ccc(Cl)cc1 | inactive |  |
| O=C(/C=C(O)/C=C/c1ccc(O)cc1)/C=C/c1ccc(O)cc1 | inactive |  |
| CCOc1ccc(NC(=O)CCC(=O)NNC(=O)NC2CCCCC2)cc1 | inactive |  |
| CCC(=O)c1ccc(OCC(=O)Nc2ccc(N3CCCCC3)cc2)cc1 | inactive |  |
| N#Cc1c(-c2ccc(F)cc2)nc(-c2ccccc2)[nH]c1=O | inactive |  |
| O=C(NCc1cccnc1)c1cn(-c2ccccc2)nc1-c1cccs1 | inactive |  |
| CC(C)Oc1ccc(S(=O)(=O)N2CCOCC2)cc1NC(=O)C1CCCC1 | 11.7 µM (active) |  |
| COc1cc(Cl)c(S(=O)(=O)n2cnc(C)c2)cc1Cl | inactive |  |
| C=CCN1CCN(C(=O)CCCc2ccccc2)CC1 | inactive |  |
| COc1ccc(-c2nn(-c3ccccc3)cc2/C=C2/SC(=S)N(CCCC(=O)O)C2=O)c(C)c1 | inactive |  |
| CCOc1cc(N2CCOCC2)c(OCC)cc1NC(=O)COc1cccc2cccnc12 | 9.28 µM (active) |  |
| CNC[C@H](CC1CCCCC1)NC[C@H](NCCC1CCCC1)[C@H](C)O | 11.7 µM (active) |  |
| CCO[C@@H]1OC(C(N)=O)=C[C@H](c2ccc(Br)cc2)[C@H]1CCCO | inactive |  |
| Cc1ccc(CNC(=O)CCS(=O)(=O)c2ccc3c(c2)CC(C)N3C(=O)C2CC2)o1 (configuration not stated) | 11.7 µM (active) |  |
| O=C(NCc1ccco1)c1cccn2c(=O)c3c4c(sc3nc12)CCCC4 | inactive |  |
| COCCn1c(C)cc(C(=O)COC(=O)CNC(=O)c2ccco2)c1C | inactive |  |

| SMILES | Potency | activity change, negative = inhibition |
| --- | --- | --- |
| CCc1sc(C(=O)N2CCN(CC(=O)Nc3cccc(F)c3)CC2)cc1C | inactive |  |
| COc1cc(OC)cc(-c2nc3nc(C)c(CCC(=O)NCc4ccco4)c(C)n3n2)c1 | inactive |  |
| COc1cccc(C(=O)N2CCC(n3nccc3NC(=O)C3CCOC3)CC2)c1 (configuration not stated) | inactive |  |
| COc1cc(N2C(=O)CC3(CCCC3)CC2=O)cc(OC)c1OC | inactive |  |
| Cc1ccc(/C=N/NC(=O)CN2CCN(Cc3ccccc3)CC2)s1 | inactive |  |
| Cc1cc(OCCCC(=O)NCCN2C(=O)S/C(=C\c3cccnc3)C2=O)ccc1Cl | 11.7 µM (active) |  |
| COc1ccc(NC(=O)CCN2CCCC2)c(OC)c1 | inactive |  |
| CCCN(CCC)S(=O)(=O)c1ccc(C(=O)NNC(=O)c2cc(OC)c(OC)c(OC)c2)cc1 | inactive |  |
| CC1CCCCN1CCCNc1ccc(C(CC(N)=O)NC(=O)c2ccccc2)cc1[N+](=O)[O-] (configuration not stated) | inactive |  |
| COc1cccc(N2CC(C(=O)NCc3n[nH]c(=O)c4ccccc34)CC2=O)c1 (configuration not stated) | inactive |  |
| Cc1cccc[n+]1CC(=O)c1ccccc1 | inactive |  |
| C#CCOCCOCCOCCNc1nc(N2CCN(C(=O)[C@H](CCC(=O)O)n3cc(C(N)CO)nn3)CC2)nc(N2CCN(C(=O)[C@H](CCCCN)n3cc(C(N)[C@H](C)CC)nn3)CC2)n1 (some centres not stated) | inactive |  |
| COc1ccc(C(=O)NCC(=O)N/N=C/c2ccc([N+](=O)[O-])o2)cc1OC | 1.85 µM (active) |  |
| COc1ccc(OCc2cccc(C(=O)N3CCCC3)c2)cc1 | inactive |  |
| CCOC(=O)N1CCC(N2Cc3cccc(C(=O)Nc4c(C)cccc4CC)c3C2=O)CC1 | inactive |  |
| COc1ccc(NS(=O)(=O)c2cc(NC(=O)/C=C/c3cc(OC)c(OC)c(OC)c3)ccc2N2CCCCC2)cc1 | 2.08 µM (active) |  |
| Cc1c(Cl)cccc1NC(=S)NCC(O)c1ccccc1 (configuration not stated) | inactive |  |
| CCC(C)(C)n1nnnc1C(c1ccc(OC)c(OC)c1)N1CCN(C(=O)c2ccco2)CC1 (configuration not stated) | inactive |  |
| CCC(=O)Nc1ccc2nn(-c3ccc(F)cc3)nc2c1 | inactive |  |

Reference: PubChem BioAssay AID504834 (National Center for Advancing Translational Sciences (NCATS), 2011)
